The record followed here is PubChem BioAssay (EPA / NIEHS).

The source made the active and inactive calls. Rule for the calls: active = hit-call score of the fitted dose curve at least 0.9, where 1 is the maximum; inactive = score below 0.9.

Common to all, as to details: mRNA level, 48 h; actives raise or lower the signal
Read-out in test [1]: Bcl-2 (BID) gene, BID (gene 637)
Description: LTEA_HepaRG_BID: Life Technologies and Expression Analysis (LTEA) Assay for Bcl-2 (BID) gene using HepaRG (AID 2283476). In a few lines: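 Gene expression by qRT-PCR in HepaRG cells after 48 h exposure, duplicate wells, eight half-log concentrations topping at 100 uM in 0.5% DMSO. Normalized to ACTB, GAPDH, POLR2A; bidirectional fitting relative to DMSO.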

Read-out in a further test: Caspase-3 (Homo sapiens) (UniProt P42574)
Briefly: LTEA_HepaRG_CASP3: Life Technologies and Expression Analysis (LTEA) Assay for cysteine-aspartic acid protease (CASP3) using HepaRG (AID 2283477). In a few lines: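 In HepaRG liver cells dosed for 48 h at up to 100 uM (eight-point, duplicate), CASP3 expression changes are scored by qRT-PCR. Activity is fitted in both directions with 0.5% DMSO as baseline.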

Read-out in test [2]: Cytochrome P450 (CYP24A1), CYP24A1 (gene 1591)
Description: LTEA_HepaRG_CYP24A1: Life Technologies and Expression Analysis (LTEA) Assay for Cytochrome P450 (CYP24A1) using HepaRG (AID 2283478). In a few lines:
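Human liver HepaRG cultures receive each chemical for 48 h across an eight-point half-log series topping at 100 uM in 0.5% DMSO. Induction or suppression of CYP24A1 mRNA is scored relative to vehicle after housekeeping-gene normalization.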

Read-out in test [3]: Cytochrome P450 (CYP1A2), CYP1A2 (gene 1544)
Briefly: LTEA_HepaRG_CYP1A2: Life Technologies and Expression Analysis (LTEA) Assay for Cytochrome P450 (CYP1A2) using HepaRG (AID 2283479). In a few lines: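 Assesses CYP1A2 mRNA in human HepaRG liver cells after 48 h chemical exposure at up to 100 uM. Values come from qRT-PCR with bidirectional curve fitting relative to DMSO.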

Read-out in test [4]: cysteine-aspartic acid protease (CASP8), CASP8 (gene 841)
Briefly: LTEA_HepaRG_CASP8: Life Technologies and Expression Analysis (LTEA) Assay for cysteine-aspartic acid protease (CASP8) using HepaRG (AID 2283480). In a few lines: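 Differentiated HepaRG cells in serum-free induction medium, 48 h exposure, eight-point half-log series from 100 uM in 0.5% DMSO, duplicates. CASP8 mRNA by qRT-PCR, normalized to ACTB, GAPDH, POLR2A; bidirectional fit versus DMSO.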

Read-out in test [5]: Cytochrome P450 (CYP2B6), CYP2B6 (gene 1555)
Briefly: LTEA_HepaRG_CYP2B6: Life Technologies and Expression Analysis (LTEA) Assay for Cytochrome P450 (CYP2B6) using HepaRG (AID 2283481). In a few lines: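 Using 48 h treatment of HepaRG cells in serum-free induction medium, concentrations spanned half-log steps from 100 uM in 0.5% DMSO vehicle. CYP2B6 mRNA induction or loss is scored by qRT-PCR against DMSO.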

Read-out in test [6]: Cytochrome P450 2C19 (Homo sapiens) (UniProt P33261)
Briefly: LTEA_HepaRG_CYP2C19: Life Technologies and Expression Analysis (LTEA) Assay for CYP2C19 using HepaRG (AID 2283482). In a few lines:
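Human HepaRG liver cells received test chemicals for 48 h (highest 100 uM, half-log dilutions in 0.5% DMSO). CYP2C19 mRNA induction or loss is read by multiplexed qRT-PCR and fitted in both directions versus vehicle.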

Read-out in a further test: CYP2C8 (gene 1558)
Briefly: LTEA_HepaRG_CYP2C8: Life Technologies and Expression Analysis (LTEA) Assay for CYP2C8 using HepaRG (AID 2283483). In a few lines:
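Differentiated HepaRG cells in serum-free induction medium exposed 48 h in duplicate to 8 half-log concentrations from 100 uM in 0.5% DMSO. CYP2C8 mRNA by qRT-PCR normalized to ACTB, GAPDH, POLR2A; bidirectional fit versus DMSO.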

Read-out in the next test: CYP2E1 (gene 1571)
Description: LTEA_HepaRG_CYP2E1: Life Technologies and Expression Analysis (LTEA) Assay for CYP2E1 using HepaRG (AID 2283485). In a few lines: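 HepaRG cells, plated 48 h, then exposed 48 h in serum-free induction medium to eight half-log concentrations from 100 uM in 0.5% DMSO, duplicate. CYP2E1 mRNA by qRT-PCR, normalized to ACTB/GAPDH/POLR2A; bidirectional fit versus DMSO.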

Read-out in another test: CYP4A11 (gene 1579)
Briefly: LTEA_HepaRG_CYP4A11: Life Technologies and Expression Analysis (LTEA) Assay for CYP4A11 using HepaRG (AID 2283486). In a few lines: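 Readout is CYP4A11 mRNA induction or suppression (qRT-PCR, ACTB/GAPDH/POLR2A normalization) in human HepaRG cells after 48 h chemical treatment, concentrations to 100 uM in 0.5% DMSO, fitted bidirectionally against vehicle.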

Read-out in test [7]: DNA damage-inducible transcript 3 (DDIT3), DDIT3 (gene 1649)
Briefly: LTEA_HepaRG_DDIT3: Life Technologies and Expression Analysis (LTEA) Assay for DNA damage-inducible transcript 3 (DDIT3) using HepaRG (AID 2283488). In a few lines: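 HepaRG cells, 48 h after plating, exposed 48 h in serum-free induction medium to 8 half-log concentrations up to 100 uM in 0.5% DMSO, in duplicate. DDIT3 mRNA measured by TaqMan qRT-PCR, normalized to ACTB, GAPDH and POLR2A. Fitted bidirectionally against DMSO.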

Read-out in test [8]: Pro-epidermal growth factor (Homo sapiens) (UniProt P01133)
Description: LTEA_HepaRG_EGF: Life Technologies and Expression Analysis (LTEA) Assay for Epidermal growth factor (EGF) using HepaRG (AID 2283489). In a few lines: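 EGF expression changes in human HepaRG cells are scored by bidirectional fitting relative to 0.5% DMSO controls. Chemicals are tested at eight half-log concentrations up to 100 uM for 48 h in serum-free induction medium.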

Read-out in test [9]: Early growth response protein 1 (EGR1) transcription factor, EGR1 (gene 1958)
Description: LTEA_HepaRG_EGR1: Life Technologies and Expression Analysis (LTEA) Assay for Early growth response protein 1 (EGR1) transcription factor using HepaRG (AID 2283490). In a few lines:
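Differentiated HepaRG cells in serum-free induction medium exposed 48 hours, duplicate, to 8 half-log concentrations up to 100 uM in 0.5% DMSO. EGR1 mRNA measured by TaqMan qRT-PCR, normalized to ACTB, GAPDH, POLR2A; bidirectional fit versus DMSO.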

Read-out in test [10]: Ezrin (EZR), EZR (gene 7430)
Description: LTEA_HepaRG_EZR: Life Technologies and Expression Analysis (LTEA) Assay for Ezrin (EZR) using HepaRG (AID 2283491). In a few lines: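 Read-out is EZR transcript level by qRT-PCR, normalized to three housekeeping genes and fitted bidirectionally against the DMSO control. Human HepaRG cells received test chemicals for 48 h at eight half-log concentrations up to 100 uM in 0.5% DMSO.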

Read-out in test [11]: Cytochrome P450 3A7 (Homo sapiens) (UniProt P24462)
Description: LTEA_HepaRG_CYP3A7: Life Technologies and Expression Analysis (LTEA) Assay for CYP3A7 using HepaRG (AID 2283492). In a few lines:
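Cells were thawed, plated, cultured 48 h, then treated for a further 48 h with chemicals (eight-point half-log series from 100 uM, 0.5% DMSO). RNA was isolated and CYP3A7 expression quantified by qRT-PCR normalised to ACTB, GAPDH and POLR2A.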

Read-out in another test: CYP3A5 (gene 1577)
Briefly: LTEA_HepaRG_CYP3A5: Life Technologies and Expression Analysis (LTEA) Assay for CYP3A5 using HepaRG (AID 2283493). In a few lines: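 HepaRG cells, plated 48 h then in serum-free induction medium, dosed in duplicate for 48 h with eight half-log concentrations up to 100 uM in 0.5% DMSO. Gene mRNA by Fluidigm TaqMan qRT-PCR, normalized to ACTB, GAPDH, POLR2A.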

Read-out in test [12]: Cytochrome P450 4A22 (Homo sapiens) (UniProt Q5TCH4)
Description: LTEA_HepaRG_CYP4A22: Life Technologies and Expression Analysis (LTEA) Assay for Cytochrome P450 4A22 (CYP4A22) using HepaRG (AID 2283495). In a few lines: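 Cryopreserved HepaRG cells, plated and cultured 48 h, then switched to serum-free induction medium and treated 48 h (duplicates, up to 100 uM, half-log steps, 0.5% DMSO). Expression change of CYP4A22 was fitted bidirectionally against vehicle.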

Read-out in test [13]: Cytochrome P450 3A4 (Homo sapiens) (UniProt P08684)
Description: LTEA_HepaRG_CYP3A4: Life Technologies and Expression Analysis (LTEA) Assay for CYP3A4 using HepaRG (AID 2283487). In a few lines:
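HepaRG, 48 h exposure, 8-pt CRC from 100 uM (half-log), 0.5% DMSO, duplicates; serum-free induction medium. Readout: CYP3A4 mRNA, qRT-PCR, ACTB/GAPDH/POLR2A normalization. Bidirectional fit vs DMSO.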

Read-out in test [14]: Fatty Acid-Binding Protein 1 (FABP1), FABP1 (gene 2168)
Description: LTEA_HepaRG_FABP1: Life Technologies and Expression Analysis (LTEA) Assay for Fatty Acid-Binding Protein 1 (FABP1) using HepaRG (AID 2283494). In a few lines: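 Differentiated human HepaRG cells exposed 48 h in serum-free induction medium to eight half-log concentrations up to 100 uM (0.5% DMSO), duplicate. FABP1 mRNA by qRT-PCR, normalised to ACTB, GAPDH, POLR2A; bidirectional fitting against DMSO.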

Read-out in the next test: CYP2C9 (gene 1559)
Description: LTEA_HepaRG_CYP2C9: Life Technologies and Expression Analysis (LTEA) Assay for CYP2C9 using HepaRG (AID 2283484). In a few lines: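 Differentiated human HepaRG cells in serum-free induction medium were exposed 48 h to chemicals in 8-point half-log series from 100 uM (0.5% DMSO), in duplicate. CYP2C9 mRNA was measured by qRT-PCR, normalized to ACTB/GAPDH/POLR2A, with bidirectional fitting versus DMSO.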

Sequence of Cytochrome P450 2C19 (Homo sapiens) (P33261 whole entry, looked up): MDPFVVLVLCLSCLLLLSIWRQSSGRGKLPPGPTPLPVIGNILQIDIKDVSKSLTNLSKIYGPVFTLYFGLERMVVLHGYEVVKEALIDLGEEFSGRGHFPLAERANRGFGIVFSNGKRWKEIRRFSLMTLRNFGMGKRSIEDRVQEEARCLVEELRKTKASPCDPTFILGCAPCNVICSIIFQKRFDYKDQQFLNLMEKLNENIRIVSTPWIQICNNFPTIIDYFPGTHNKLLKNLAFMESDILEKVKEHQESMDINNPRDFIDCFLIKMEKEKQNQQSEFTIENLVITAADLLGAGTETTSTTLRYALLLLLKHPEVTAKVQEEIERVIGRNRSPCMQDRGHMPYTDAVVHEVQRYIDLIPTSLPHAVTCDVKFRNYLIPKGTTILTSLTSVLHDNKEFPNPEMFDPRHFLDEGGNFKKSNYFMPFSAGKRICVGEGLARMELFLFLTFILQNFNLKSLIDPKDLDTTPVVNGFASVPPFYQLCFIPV
Sequence of Caspase-3 (Homo sapiens) (P42574 whole entry, looked up): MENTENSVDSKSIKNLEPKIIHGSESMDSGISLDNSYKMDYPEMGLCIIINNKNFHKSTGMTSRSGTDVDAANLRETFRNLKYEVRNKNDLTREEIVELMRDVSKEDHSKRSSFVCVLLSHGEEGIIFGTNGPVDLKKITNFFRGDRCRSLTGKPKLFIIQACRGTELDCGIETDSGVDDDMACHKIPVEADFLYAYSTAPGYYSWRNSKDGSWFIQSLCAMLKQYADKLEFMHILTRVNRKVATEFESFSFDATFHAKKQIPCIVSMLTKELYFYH
Sequence of Cytochrome P450 3A7 (Homo sapiens) (P24462 whole entry, looked up): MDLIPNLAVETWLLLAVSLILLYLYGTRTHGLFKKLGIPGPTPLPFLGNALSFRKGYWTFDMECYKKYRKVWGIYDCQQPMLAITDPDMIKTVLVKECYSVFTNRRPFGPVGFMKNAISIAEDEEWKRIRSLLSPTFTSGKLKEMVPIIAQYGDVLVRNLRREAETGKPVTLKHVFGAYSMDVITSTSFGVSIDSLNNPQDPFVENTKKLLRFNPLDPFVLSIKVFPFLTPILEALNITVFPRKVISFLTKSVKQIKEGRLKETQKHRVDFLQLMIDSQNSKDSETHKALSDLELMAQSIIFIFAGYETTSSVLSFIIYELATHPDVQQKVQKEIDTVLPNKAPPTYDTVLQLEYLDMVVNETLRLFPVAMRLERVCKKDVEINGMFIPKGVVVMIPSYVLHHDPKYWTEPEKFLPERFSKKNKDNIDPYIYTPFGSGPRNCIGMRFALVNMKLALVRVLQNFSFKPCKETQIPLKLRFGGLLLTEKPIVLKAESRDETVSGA
Sequence of Cytochrome P450 3A4 (Homo sapiens) (P08684 whole entry, looked up): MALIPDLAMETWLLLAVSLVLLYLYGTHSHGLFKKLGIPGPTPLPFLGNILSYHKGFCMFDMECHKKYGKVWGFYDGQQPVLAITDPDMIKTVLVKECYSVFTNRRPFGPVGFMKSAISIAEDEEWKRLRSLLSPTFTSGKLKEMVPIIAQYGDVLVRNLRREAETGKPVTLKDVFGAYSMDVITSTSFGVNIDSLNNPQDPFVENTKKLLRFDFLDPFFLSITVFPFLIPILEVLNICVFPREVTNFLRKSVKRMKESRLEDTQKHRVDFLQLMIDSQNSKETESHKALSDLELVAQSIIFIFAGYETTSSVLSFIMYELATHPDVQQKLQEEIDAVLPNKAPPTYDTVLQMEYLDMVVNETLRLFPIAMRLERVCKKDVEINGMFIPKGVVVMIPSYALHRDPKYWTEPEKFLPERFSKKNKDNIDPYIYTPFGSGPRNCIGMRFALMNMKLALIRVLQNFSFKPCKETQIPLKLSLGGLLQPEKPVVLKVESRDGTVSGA

Regarding `CCOP(=S)(OCC)Oc1cc(C)nc(C(C)C)n1`, the outcome (in test [1]; with Caspase-3 (Homo sapiens); in [2]; in test [4]; in the test with CYP2C8 (gene 1558); in the test with CYP4A11 (gene 1579)) was inactive. In addition, the outcome (in test [7]; in test [8]; in test [9]; in [10]; in test [11]; with CYP3A5 (gene 1577)) was inactive. For the same compound, in [12], the outcome was inactive. The AC50 is 29.3 µM (active) in [3], 2.5 µM (active) in [5], 16.1 µM (active) in test [6] and 9.92 µM (active) in the test with CYP2E1 (gene 1571).
In the case of `COc1cc(OC)nc(Sc2cccc(Cl)c2C(=O)O)n1`, the call (in [1]; in the test with Caspase-3 (Homo sapiens); in test [2]; in test [3]; in test [4]; in [5]) was inactive. Besides, the result (in test [6]; in the test with CYP2C8 (gene 1558); in the test with CYP4A11 (gene 1579); in test [7]; in test [8]; in [9]) was inactive. Besides, the outcome (in test [10]; in [11]; in the test with CYP3A5 (gene 1577); in [14]; in [12]) was inactive. The figures for the AC50 (in the test with CYP2E1 (gene 1571); in test [13]) were 29.7 µM (active) and 50 µM (active), respectively.
Turning to `CCCCOC(=O)c1ccccc1C(=O)O`, the outcome (in [1]; in the test with Caspase-3 (Homo sapiens); in test [2]; in [4]; in test [6]; with CYP2C8 (gene 1558)) was inactive. For the same compound, the outcome (with CYP2E1 (gene 1571); with CYP4A11 (gene 1579); in test [13]; in [7]; in test [8]; in test [9]) was inactive. In addition, the compound was classed as inactive (in [10]; with CYP3A5 (gene 1577); in test [14]; in test [12]). The AC50 in [3] is 32.8 µM (active); in [5] it was 10.2 µM (active); in test [11] it was 12.7 µM (active).
In the case of `CC1(C(=O)Nc2ccc(O)c(Cl)c2Cl)CCCCC1`, the outcome (in test [1]; with Caspase-3 (Homo sapiens); in test [2]; in test [3]; in [4]; in [5]) was inactive. Moreover, the call (in test [6]; in the test with CYP2C8 (gene 1558); with CYP2E1 (gene 1571); with CYP4A11 (gene 1579); in test [7]; in [8]) was inactive. For the same compound, the compound was called inactive (in [9]; in test [10]; in test [11]; with CYP3A5 (gene 1577); in [12]). The AC50 in test [13] was 21.4 µM (active).
For the compound `CC(C)[C@H](C(=O)O[C@H](C#N)c1cccc(Oc2ccccc2)c1)c1ccc(Cl)cc1`, the compound was called inactive (in test [1]; in the test with Caspase-3 (Homo sapiens); in test [2]; in test [4]; in the test with CYP2C9 (gene 1559); with CYP4A11 (gene 1579)). Besides, the call (in test [7]; in test [8]; in [10]; in test [11]; with CYP3A5 (gene 1577); in test [12]) was inactive. The AC50 in test [3] was 37.3 µM (active); in test [5], 20.8 µM (active); in test [6], 34.2 µM (active); in the test with CYP2E1 (gene 1571) it was 50 µM (active); in test [13], 10.5 µM (active).

In general, AC50 refers to the concentration giving half of the maximal activity seen.
